CYP2C19 inhib – human CYP2C19 inhibition; P33261; CYP2C19 Supersomes, luciferin-H EGE luminescence, 30 min; inhibition, % at 5 µM; 96,000 compounds, 21% hits;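 active means CYP2C19 inhibition above a set limit at 5 µM in the primary screen, cut at about 50% in these data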
CYP2C9 act – activators of human CYP2C9 | P11712 | recombinant CYP2C9, luciferin-H conversion, luminescence; stronger effect = higher value; factor 1 = untreated enzyme, 0 = blocked | activation factor at 5 µM | 96,000 compounds, 1.4% hits | AID 1024;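 active means activation factor of 2 or more for CYP2C9 at a 5 µM dose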
CYP2C9 inhib – inhibitors of human CYP2C9 | P11712 | CYP2C9 Supersomes, luciferin-H conversion, luminescence | inhibition, % at 5 µM | 96,000 compounds, 20% hits | AID 777;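 active means blocking of liver enzyme CYP2C9 beyond about 50% at 5 µM, limit read from the data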
Mac1 fbg enh – CD11b/CD18-fibrinogen binding enhancement. K562 CD11b/CD18 adhesion to fibrinogen, ATPlite luminescence. activation, % at 10 µM. 93,000 compounds, 0.07% hits. P05107+P11215. AID 1499;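 active means 10 µM primary screen giving 50% or more activity, confirmed by 40% or more on retest at that dose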
CD11b adhes inh – blocks human CD11b/CD18 adhesion to fibrinogen. K562 CD11b/CD18 adhesion to fibrinogen, ATPlite luminescence; Mn2+ added to activate the integrin. inhibition, % at 10 µM. 93,000 compounds, 0.54% hits;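 active means primary inhibition of 50% or more at 10 µM, then 40% or more on retest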
CYP2C19 act – cytochrome P450 2C19 (human) activation; recombinant CYP2C19, luciferin-H EGE luminescence; stronger effect = higher value; 0 = fully inhibited enzyme, 1 = untreated enzyme; activation factor at 5 µM; P33261; 96,000 tested, under 10 active; AID 1025;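 active means activation factor of at least 2 at 5 µM in the primary screen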
Of the large screens only hits and unclear results are named; the others gave an inactive call. Hits are enriched below; roughly 28% of the tested compounds scored in any of these assays.

COc1ccc(OC)c(Nc2ccc(C(=O)O)cc2[N+](=O)[O-])c1	none (no result: CYP2C19 inhib, CYP2C9 act, CYP2C9 inhib, CYP2C19 act)
Cc1cc(C(=O)NCc2ccc3c(c2)OCO3)n(-c2ccccc2)n1	none
CS(=O)(=O)N(CC(=O)NCc1ccccc1)Cc1ccc(Cl)cc1	none
CCOc1ccc(C(=O)OCC(=O)Nc2cc(C)on2)cc1OCC	none
Cc1cc(NCCO)nc(N2CCOCC2)n1	none
O=C(NCc1ccco1)C1CCCN(S(=O)(=O)c2cccc3cccnc23)C1 (stereo not drawn)	CYP2C19 inhib 70, CYP2C9 act 4.1
CCOc1cccc(=O)c2c(C)oc(C)c12	CYP2C9 inhib 95.2
c1ccc2[nH]c(N3CCOCC3)nc2c1	none
FC(F)(F)c1cc(N2CCOCC2)nc(-c2ccccc2)n1	none (no result: CYP2C19 inhib, CYP2C9 act, CYP2C9 inhib, CYP2C19 act)
CC(C)OCCCn1c(=NC(=O)c2ccncc2)c(C#N)cc2c(=O)n3ccccc3nc21	CYP2C19 inhib 80, CYP2C9 inhib 74
Cc1nn(Cc2ccc(F)cc2)c(C)c1NC(=O)c1cnn2c1NC(c1ccccc1)CC2C(F)(F)F (stereo not drawn)	CYP2C9 inhib 67
O=C(NNC(=O)C1CC1c1ccccc1)Nc1cccc(Cl)c1 (stereo not drawn)	none
CCCn1c(=O)c2ccccc2n2c(SCC(=O)c3ccccc3)nnc12	CYP2C9 inhib 55.0
CCOC(=O)C(NC(C)=O)(Nc1ccc(F)cc1)C(F)(F)F (stereo not drawn)	CYP2C19 inhib 63
Cn1c(C(=O)OC(C(=O)NC2CCCC2)c2ccncc2)cc2sccc21 (stereo not drawn)	CYP2C19 inhib 94.8, CYP2C9 inhib 71.7
CCc1sc(C(=O)NC2CCN(C)CC2)cc1Br	none
O=C(O)COc1ccccc1C1C2C(=O)N(c3ccc(F)cc3)C(=O)C2ON1c1ccccc1 (stereo not drawn)	CYP2C9 inhib 54.4
CC1=NN(c2ccccc2)C(=O)/C1=C/c1cc2cc(C)ccc2nc1N1CCCCC1	CYP2C19 inhib 67, CYP2C9 inhib 81 (no result: Mac1 fbg enh, CD11b adhes inh)
Cc1cc(C)n(CC(O)Cn2c3ccccc3c3ccccc32)n1 (stereo not drawn)	CYP2C19 inhib 81.7, CYP2C9 inhib 61.1
O=c1nc(-c2ccccc2)cc(C(F)(F)F)[nH]1	CYP2C9 inhib 51.4 (no result: Mac1 fbg enh, CD11b adhes inh)
CCc1nc2ccccc2n1CC(=O)N(C(C)CC)C1CCS(=O)(=O)C1 (stereo not drawn)	none
CCN(CC)c1ccc(/C=N/NC(=S)NCc2ccc(OC)cc2)cc1	none (no result: CYP2C19 inhib, CYP2C9 act, CYP2C9 inhib, CYP2C19 act)
CC(C)(C)NC(=O)c1ccc(COCC(F)(F)F)o1	none
Cc1ccc(NC(=O)CCC(=O)n2nc(C)cc2C)c(C)c1	none
Cc1cc(C)n(-c2c(F)c(F)c(CO)c(F)c2F)n1	none
CCC(C)n1c(SC(C)C#N)nc2ccccc2c1=O (stereo not drawn)	CYP2C9 inhib 70
O=C(CSc1nc2ccccc2[nH]1)N1CCCCC1	CYP2C19 inhib 88.2
O=C1c2ccccc2NC(c2ccccc2)N1/N=C/c1ccccc1 (stereo not drawn)	CYP2C9 inhib 87.4
COc1ccc(S(=O)(=O)Cc2ccc(C(=O)N3CCN(c4cccc(C)c4C)CC3)o2)cc1	CYP2C19 inhib 55.5, CYP2C9 inhib 75.8
C=CCOc1ccc(CNc2nn[nH]n2)cc1	none
CCCC(C)C(=O)NCc1ccc2c(c1)OCO2 (stereo not drawn)	none
Cc1c(C)n(C(=O)CSc2nc3ccccc3[nH]2)c2ccccc12	CYP2C19 inhib 94.9, CYP2C9 inhib 94.3
COc1ccc(C(C)=O)cc1CSc1nnc(-c2ccccc2O)n1-c1ccccc1	CYP2C9 inhib 53 (no result: Mac1 fbg enh, CD11b adhes inh)
CCC12CN3CC(CC)(CN(C1)C3c1c(O)ccc3ccccc13)C2=O (stereo not drawn)	CYP2C19 inhib 53.7
Nc1ncc2c(n1)CC(c1ccco1)CC2=O (stereo not drawn)	none
Oc1ccc(C2Nc3cccc4cccc(c34)N2)c(O)c1	CYP2C19 inhib 66 (no result: CYP2C9 act, CYP2C9 inhib, Mac1 fbg enh, CD11b adhes inh)
O=c1[nH]c(=O)n(CCO)c2nnn(Cc3ccccc3)c12	none
CCCCn1c(-c2ccccc2)cnc1SCC(=O)NCCc1ccc(OC)c(OC)c1	CYP2C19 inhib 95.5, CYP2C9 inhib 89.6
Cc1cc(C(F)F)n2ncc(C(=O)NCCc3ccc(Cl)cc3)c2n1	CYP2C19 inhib 85
N#CCC(=N)N1CCN(c2ccccc2Cl)CC1	none
COc1cccc(OC)c1C(=O)Nc1ccccc1C(=O)N1CCOCC1	none
CCCCC(=O)Nc1ncc(Br)s1	CYP2C19 inhib 75.6
CC(C)(C)c1ccc(C(=O)CSc2n[nH]c(=O)[nH]c2=O)cc1	CYP2C9 inhib 52.7
COc1ccc(Cl)cc1S(=O)(=O)N1CCN(C)CC1	CYP2C19 inhib 55.1
Cc1cc(C)n(S(=O)(=O)c2ccc(C)c(C)c2C)n1	CYP2C9 act 3.7
CCN(Cc1ccccc1)C(=O)CC1Oc2ccccc2NC1=O (stereo not drawn)	CYP2C19 inhib 88
CC1=CC(C)(C)N2C(=O)C3(C(C#N)=C(N)Oc4cc(O)ccc43)c3cccc1c32 (stereo not drawn)	CYP2C9 inhib 51.0
COc1cccc(-c2nnc3sc(C4CCCCC4)nn23)c1	CYP2C19 inhib 84, CYP2C9 inhib 78
COc1cccc2c1OC1(C)CC2/C(=C(\C)O)C(=O)N1 (stereo not drawn)	none
COc1ccc(F)cc1S(=O)(=O)N1CCCN(S(=O)(=O)c2cc(F)ccc2OC)CC1	CYP2C19 inhib 99.4
CCOc1ccc(CCNC(=O)CCN2C(=O)COc3ccccc32)cc1OCC	none (no result: Mac1 fbg enh, CD11b adhes inh)
O=C(COC(=O)c1cccs1)NCCC1=CCCCC1	none (no result: CYP2C19 inhib, CYP2C9 act, CYP2C9 inhib, CYP2C19 act)
Cc1ccc(OCC(=O)NCc2cccs2)cc1	CYP2C19 inhib 71
CC(C)N1C(=S)SC2CS(=O)(=O)C=C21 (stereo not drawn)	none
O=C1N(c2ccc(Cl)cc2)C(c2ccccc2)N2CCCN12 (stereo not drawn)	none (no result: CYP2C19 inhib, CYP2C9 act, CYP2C9 inhib, CYP2C19 act)
CCC(C)NS(=O)(=O)c1cccs1 (stereo not drawn)	none
Cc1cc2oc(=O)cc(CN3CCCCC3C)c2c(C)c1Cl (stereo not drawn)	CYP2C19 inhib 56
Cn1nnc2cc(C(=O)NC3CCCCC3)ccc21	none
Cc1ccc(CNC(=O)c2cc3c(-c4ccc(Cl)cc4)nn(C)c3s2)o1	CYP2C9 inhib 63.1
CC(C)CCn1c(Cl)nc2c1c(=O)n(C)c(=O)n2C	CYP2C19 inhib 54.6 (no result: Mac1 fbg enh, CD11b adhes inh)
Cc1cc(C)c(C)c(OCC(=O)NCCN(C)C)c1	none
Cc1nc(SCc2ccc(Br)cc2)[nH]c(=O)c1C	none
O=C(NCCCN1CCOCC1)c1ccc(CS(=O)(=O)Cc2ccc(Cl)cc2)o1	none
COc1cc(C)c(CN2CCCCC2CO)cc1C (stereo not drawn)	none
